Measured values published in PubChem BioAssay (NCI).
About 79,000 compounds went through this panel and 15% of them were active in at least one assay; those are over-represented in the sample as a whole. A number with no mark means an inactive call. Active and inactive are the calls of the source. Rule as the data show it: active = growth inhibition above about 70%; inactive = the rest.

Assay: NCI Yeast Anticancer Drug Screen. Data for the rad50 strain (AID 155);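 also: 0% = growth of vehicle-only cultures of the same strain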
Conditions: S. cerevisiae rad50 strain growth inhibition; at 50.0 µM (retest, dose inferred, filed as 5.0); active compounds read high
How it was run: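 A DNA repair-deficient yeast mutant serves as the test organism; compound-induced growth inhibition is calculated against vehicle-treated cells.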

SMILES	growth inhibition
S=c1sc2ccccc2n1C=Nc1ccccc1	83% (active)
CSc1nc(NC2OC(CO)C(O)C(O)C2O)c(Cl)c(=O)[nH]1 (stereo not drawn)	-1%
C=CCN1/C(=C\C=C\c2ccc3cc(C)ccc3[n+]2CC=C)C=Cc2cc(C)ccc21	97% (active)
S=c1[nH]nc(SCc2ccc(Cl)c(Cl)c2)c2[nH]cnc12	-13%
Nc1ccc(C(=O)/C=C/c2ccccn2)cc1	45%
CCOC(=O)C(C(=O)O)(C(c1ccccc1)c1ccccc1)C(c1ccccc1)c1ccccc1	98% (active)
CSC(=S)n1nc(-c2ccccc2)c(N=Nc2ccc(Br)cc2)c1-c1ccccc1	14%
COc1ccc([N+](=O)[O-])cc1Nc1c2ccccc2nc2ccccc12	69%
C=CCN1/C(=C/C=C\c2sc3ccccc3[n+]2CC=C)Sc2ccccc21	98% (active)
COc1ccc(/C=C/C(C(=O)O)C(=O)O)cc1	65%
CN(C)C(=O)c1cc(Br)cc(-c2ccccc2)c1O	77% (active)
Cc1cc(N=[N+]=[N-])c2cc(C3CCCCC3)ccc2n1	99% (active)
[Cu+2].[O-]/N=C/c1cccc(O)c1[O-].[O-]/N=C/c1cccc(O)c1[O-]	99% (active)
c1ccc(Cn2nnc(-c3ccccc3)c2-c2ccccc2)cc1	90% (active)
CCOc1ccc2nc(Cl)sc2c1	67%
CCOC(=O)c1sc2c(c1O)c(=O)n(-c1ccccc1)c(=S)n2-c1ccccc1	98% (active)
O=C(O)c1c[nH]c2cc(Cl)ccc2c1=O	-5%
Cc1cc2c(cc1O)CC[C@@H]1[C@@H]2CC[C@]2(C)[C@@H](O)CC[C@@H]12	-27%
NC(=O)NOCC1NC(=O)NC1=O (stereo not drawn)	-4%
CCOC(=O)c1cnc2cc3cccccc3n2c1=O	62%
CC(CO)CCC(=O)C(C)C1C(=O)CC2CC3CC(O)CCC3(C)CC21C (stereo not drawn)	41%
N#CSC#Cc1ccc(C#CSC#N)cc1	98% (active)
CCS/C(SC)=C(/c1ccccc1)[P+](c1ccccc1)(c1ccccc1)c1ccccc1	99% (active)

Same assay, conditions: S. cerevisiae rad50 strain growth inhibition; at 50.0 µM; active compounds read high

SMILES	growth inhibition
CCSC1(SCC)C(=O)OC2=C(CCCC2)C1N1CCOCC1 (stereo not drawn)	34.1%
NC(=O)C(CCc1cccc2ccccc12)c1ccccc1 (stereo not drawn)	98.8% (active)
NC(CCCCCC(N)C(=O)O)C(=O)O (stereo not drawn)	15.1%
CN(C)CC(CN(C)C)C(=O)C1CCCCC1	81.2% (active)
O=C1/C(=C/c2ccc([N+](=O)[O-])cc2)Sc2scc(-c3cccc([N+](=O)[O-])c3)[n+]21	83.5% (active)
CC(C)(C)c1cc(C(P(=O)(c2ccccc2)c2ccccc2)P(=O)(c2ccccc2)c2ccccc2)cc(C(C)(C)C)c1O	97.9% (active)
COC(=O)c1cc(=O)n(-c2ccccc2C(F)(F)F)c(SC)n1	99.2% (active)
CSC(SC)=C1C(=O)NC(Cc2ccccc2)C1=O (stereo not drawn)	80.1% (active)
c1ccc(C(c2ccccc2)c2ccc3ccccc3n2)cc1	18.1%
CN(C)c1nc(N(C)C)nc([N+](C)(C)C)n1	98.5% (active)
CCCNC(=S)N/N=C(/C)c1nccc2ccccc12	38.1%
OC(CN1CCc2ccccc2C1)c1ccc2ccccc2c1 (stereo not drawn)	86.5% (active)
Nc1nc(N)c2nc(CNc3ccc(C(=O)NC(CCC(=O)O)C(=O)O)cc3)ccc2n1 (stereo not drawn)	16.3%
O=c1c2ccccc2c2ccccc2n1O	97.5% (active)
CC(=O)N1c2ccccc2Sc2ccc3ccc(C(=O)CCl)cc3c21	87.2% (active)
CC(NNC(=S)N1CC2CCC(CC2)C1)c1nccc2ccccc12 (stereo not drawn)	98.7% (active)
O=C1O/C(=C(\Cc2ccccc2)c2ccccc2)N(c2ccccc2)C1=O	69.2%
S=c1sc2ccccc2n1C=Nc1ccccc1	98.9% (active)
CSc1nc(NC2OC(CO)C(O)C(O)C2O)c(Cl)c(=O)[nH]1 (stereo not drawn)	42.1%
C=CCN1/C(=C\C=C\c2ccc3cc(C)ccc3[n+]2CC=C)C=Cc2cc(C)ccc21	90.5% (active)

SMILES	growth inhibition
S=c1[nH]nc(SCc2ccc(Cl)c(Cl)c2)c2[nH]cnc12	1.45%
Nc1ccc(C(=O)/C=C/c2ccccn2)cc1	8.2%
CCOC(=O)C(C(=O)O)(C(c1ccccc1)c1ccccc1)C(c1ccccc1)c1ccccc1	98.5% (active)
CSC(=S)n1nc(-c2ccccc2)c(N=Nc2ccc(Br)cc2)c1-c1ccccc1	41%
COc1ccc([N+](=O)[O-])cc1Nc1c2ccccc2nc2ccccc12	80.8% (active)
C=CCN1/C(=C/C=C\c2sc3ccccc3[n+]2CC=C)Sc2ccccc21	91.7% (active)
COc1ccc(/C=C/C(C(=O)O)C(=O)O)cc1	82.7% (active)
CN(C)C(=O)c1cc(Br)cc(-c2ccccc2)c1O	55.1%
Cc1cc(N=[N+]=[N-])c2cc(C3CCCCC3)ccc2n1	96.5% (active)
[Cu+2].[O-]/N=C/c1cccc(O)c1[O-].[O-]/N=C/c1cccc(O)c1[O-]	93.8% (active)
c1ccc(Cn2nnc(-c3ccccc3)c2-c2ccccc2)cc1	90.6% (active)
CCOc1ccc2nc(Cl)sc2c1	82.5% (active)
CCOC(=O)c1sc2c(c1O)c(=O)n(-c1ccccc1)c(=S)n2-c1ccccc1	95.7% (active)
O=C(O)c1c[nH]c2cc(Cl)ccc2c1=O	-1.55%
Cc1cc2c(cc1O)CC[C@@H]1[C@@H]2CC[C@]2(C)[C@@H](O)CC[C@@H]12	38.5%
NC(=O)NOCC1NC(=O)NC1=O (stereo not drawn)	-4.95%
CCOC(=O)c1cnc2cc3cccccc3n2c1=O	71.7% (active)
CC(CO)CCC(=O)C(C)C1C(=O)CC2CC3CC(O)CCC3(C)CC21C (stereo not drawn)	83.2% (active)
N#CSC#Cc1ccc(C#CSC#N)cc1	30.6%
CCS/C(SC)=C(/c1ccccc1)[P+](c1ccccc1)(c1ccccc1)c1ccccc1	90.6% (active)
